Data taken from ChEMBL document CHEMBL3988442, “University of Dundee, Small-Polar-MMV Screening Library” (2021).
For some of these results: Entries with a potency or affinity are not part of this list.

How the values were obtained:
Parameters in all cases: scale not given: direction of the effect not stated beside the values
[1] = molecular target: Protein translocase subunit SecA (Escherichia coli (strain K12)) (UniProt P10408); test: Assay to Identify E. coli SecA ATPase Inhibitors; format: functional; details: 30 µM
[2] = molecular target: T1, Ubiquitin-activating enzyme e1, putative (Leishmania donovani (strain BPK282A1)) (UniProt E9BSI1); test: Leishmania donovani Ubiquitin Activating Enzyme (LdE1); format: functional; details: 30 µM
T1 sequence (whole entry): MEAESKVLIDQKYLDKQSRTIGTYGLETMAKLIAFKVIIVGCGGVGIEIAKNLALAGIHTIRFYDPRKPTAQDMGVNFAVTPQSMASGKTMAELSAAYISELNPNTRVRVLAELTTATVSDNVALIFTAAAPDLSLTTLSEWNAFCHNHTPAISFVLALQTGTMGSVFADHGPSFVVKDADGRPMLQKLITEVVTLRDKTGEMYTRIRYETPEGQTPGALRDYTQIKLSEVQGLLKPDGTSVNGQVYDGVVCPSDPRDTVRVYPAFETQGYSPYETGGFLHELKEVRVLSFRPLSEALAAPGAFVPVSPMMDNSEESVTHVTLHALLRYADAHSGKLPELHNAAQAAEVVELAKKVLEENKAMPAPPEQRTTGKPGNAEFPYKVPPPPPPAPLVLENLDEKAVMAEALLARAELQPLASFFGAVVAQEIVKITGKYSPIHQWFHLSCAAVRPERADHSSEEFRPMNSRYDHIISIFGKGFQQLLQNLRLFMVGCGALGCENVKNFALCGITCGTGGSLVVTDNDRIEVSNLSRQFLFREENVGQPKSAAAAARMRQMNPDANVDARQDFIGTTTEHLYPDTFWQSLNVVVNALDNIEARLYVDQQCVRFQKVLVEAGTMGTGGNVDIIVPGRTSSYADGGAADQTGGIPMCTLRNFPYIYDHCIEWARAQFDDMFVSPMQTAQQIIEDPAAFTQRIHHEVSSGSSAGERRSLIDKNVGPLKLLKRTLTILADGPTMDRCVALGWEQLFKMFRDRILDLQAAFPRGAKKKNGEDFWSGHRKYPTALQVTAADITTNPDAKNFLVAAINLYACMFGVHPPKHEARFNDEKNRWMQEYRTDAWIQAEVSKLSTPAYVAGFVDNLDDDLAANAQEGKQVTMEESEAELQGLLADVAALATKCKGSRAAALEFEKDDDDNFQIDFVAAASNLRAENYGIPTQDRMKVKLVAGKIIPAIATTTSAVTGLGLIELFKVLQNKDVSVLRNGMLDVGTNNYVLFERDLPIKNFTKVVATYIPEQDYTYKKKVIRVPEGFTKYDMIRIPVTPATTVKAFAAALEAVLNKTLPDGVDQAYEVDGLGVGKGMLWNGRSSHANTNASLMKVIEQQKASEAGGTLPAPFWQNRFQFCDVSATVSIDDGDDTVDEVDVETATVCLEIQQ

[3] = molecular target: AMP-activated protein kinase, AMPK (Homo sapiens) (UniProt P54646+O43741+P54619+Q9UGJ0+Q9Y478+Q13131+Q9UGI9); test: AMP-dependent Kinase enzyme assay. An in vitro enzyme assay that detects ADP turnover that is directly proportional to AMPK activity. This uses naive AMPK that is activated during the assay with MK-8722; format: functional; details: 30 µM
[4] = molecular target: Sialic acid-binding Ig-like lectin 9 (Homo sapiens) (UniProt Q9Y336); test: Hs-Siglec9 ALPHAscreen SOP 20170721; details: 10 µM
Trypanosoma cruzi = test: Trypanosoma cruzi phosphomannomutase and mannose-1-phosphate guanylyltransferase assay; format: functional; details: 10 µM
[5] = molecular target: T2, Arginase-2, mitochondrial (Homo sapiens) (UniProt P78540); test: in vitro enzyme assay to detect the production of urea directly proportional to the activity of Arginase II; format: functional; details: 33.3 µM; further: in the data most compounds retested in dose-response had high values
T2 sequence (whole entry): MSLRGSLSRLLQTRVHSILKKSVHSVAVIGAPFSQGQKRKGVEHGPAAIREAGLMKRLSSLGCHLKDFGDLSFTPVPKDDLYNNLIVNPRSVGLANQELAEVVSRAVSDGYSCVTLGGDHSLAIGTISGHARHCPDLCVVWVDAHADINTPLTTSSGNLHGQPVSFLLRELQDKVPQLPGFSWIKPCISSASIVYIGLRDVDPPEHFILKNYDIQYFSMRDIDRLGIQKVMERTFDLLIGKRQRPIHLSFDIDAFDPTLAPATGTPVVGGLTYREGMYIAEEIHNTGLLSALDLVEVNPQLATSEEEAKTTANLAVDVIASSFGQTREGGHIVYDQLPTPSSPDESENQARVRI

[6] = molecular target: T3, Proteasome subunit beta (Trypanosoma cruzi) (UniProt O96673); test: Trypanosoma cruzi proteasome chymotrypsin-like activity (TcProtChymo) assay.; further: in the data most compounds retested in dose-response had high values; format: functional; details: 9.37 µM
T3 sequence (whole entry): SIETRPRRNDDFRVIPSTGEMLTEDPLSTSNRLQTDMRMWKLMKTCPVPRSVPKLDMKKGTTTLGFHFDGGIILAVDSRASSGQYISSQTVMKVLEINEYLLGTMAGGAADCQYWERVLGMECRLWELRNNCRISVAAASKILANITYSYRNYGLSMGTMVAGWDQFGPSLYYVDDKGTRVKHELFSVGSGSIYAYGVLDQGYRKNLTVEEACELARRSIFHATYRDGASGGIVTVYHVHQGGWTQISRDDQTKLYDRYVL

Homo sapiens = species on record: Homo sapiens; test: To identify inhibition of the IFN signalling (Jak-Stat) pathway via expression of an eGFP reporter gene under the control of an IFN-stimulated response element (ISRE) containing MxA promoter.; format: functional; details: 30 µM
[7] = molecular target: T4, Tyrosyl-tRNA synthetase, putative (Trypanosoma cruzi (strain CL Brener)) (UniProt Q4DSP6); test: Trypanosoma cruzi tyrosyl tRNA synthetase (TcYRS) _High Tyrosine SOP; format: functional; details: 30 µM; further: in the data most compounds retested in dose-response had high values
T4 sequence (whole entry): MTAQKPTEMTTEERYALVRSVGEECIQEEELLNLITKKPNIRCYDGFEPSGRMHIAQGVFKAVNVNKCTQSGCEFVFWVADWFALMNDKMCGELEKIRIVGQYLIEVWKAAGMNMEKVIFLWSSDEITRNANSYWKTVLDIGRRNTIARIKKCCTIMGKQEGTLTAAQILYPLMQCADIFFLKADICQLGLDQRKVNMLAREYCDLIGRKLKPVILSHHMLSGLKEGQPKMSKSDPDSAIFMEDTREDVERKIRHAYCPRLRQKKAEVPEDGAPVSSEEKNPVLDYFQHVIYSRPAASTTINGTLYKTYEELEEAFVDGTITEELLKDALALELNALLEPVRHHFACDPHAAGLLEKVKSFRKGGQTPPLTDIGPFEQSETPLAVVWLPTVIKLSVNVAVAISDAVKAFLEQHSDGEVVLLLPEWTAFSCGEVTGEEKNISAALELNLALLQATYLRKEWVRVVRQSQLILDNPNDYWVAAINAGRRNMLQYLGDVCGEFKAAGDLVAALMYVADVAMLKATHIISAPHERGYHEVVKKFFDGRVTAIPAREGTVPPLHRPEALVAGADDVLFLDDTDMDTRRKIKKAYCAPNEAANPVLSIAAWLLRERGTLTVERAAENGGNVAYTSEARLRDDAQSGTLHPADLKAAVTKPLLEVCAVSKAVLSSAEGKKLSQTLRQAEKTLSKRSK

[8] = molecular target: T4, Tyrosyl-tRNA synthetase, putative (Trypanosoma cruzi (strain CL Brener)); test: Trypanosoma cruzi tyrosyl tRNA synthetase (TcYRS) SOP; format: functional; details: 30 µM
[9] = molecular target: Chromo domain-containing protein 1 (Saccharomyces cerevisiae (strain ATCC 204508 / S288c) (Baker's yeast)) (UniProt P32657); test: ScCHD-1 Enzyme Inhibition Assay; format: functional; details: 30 µM; further: in the data most compounds retested in dose-response had high values
Chromo domain-containing protein 1 (Saccharomyces cerevisiae (strain ATCC 204508 / S288c) (Baker's yeast)), sequence (P32657 whole entry, the tested form may be a part): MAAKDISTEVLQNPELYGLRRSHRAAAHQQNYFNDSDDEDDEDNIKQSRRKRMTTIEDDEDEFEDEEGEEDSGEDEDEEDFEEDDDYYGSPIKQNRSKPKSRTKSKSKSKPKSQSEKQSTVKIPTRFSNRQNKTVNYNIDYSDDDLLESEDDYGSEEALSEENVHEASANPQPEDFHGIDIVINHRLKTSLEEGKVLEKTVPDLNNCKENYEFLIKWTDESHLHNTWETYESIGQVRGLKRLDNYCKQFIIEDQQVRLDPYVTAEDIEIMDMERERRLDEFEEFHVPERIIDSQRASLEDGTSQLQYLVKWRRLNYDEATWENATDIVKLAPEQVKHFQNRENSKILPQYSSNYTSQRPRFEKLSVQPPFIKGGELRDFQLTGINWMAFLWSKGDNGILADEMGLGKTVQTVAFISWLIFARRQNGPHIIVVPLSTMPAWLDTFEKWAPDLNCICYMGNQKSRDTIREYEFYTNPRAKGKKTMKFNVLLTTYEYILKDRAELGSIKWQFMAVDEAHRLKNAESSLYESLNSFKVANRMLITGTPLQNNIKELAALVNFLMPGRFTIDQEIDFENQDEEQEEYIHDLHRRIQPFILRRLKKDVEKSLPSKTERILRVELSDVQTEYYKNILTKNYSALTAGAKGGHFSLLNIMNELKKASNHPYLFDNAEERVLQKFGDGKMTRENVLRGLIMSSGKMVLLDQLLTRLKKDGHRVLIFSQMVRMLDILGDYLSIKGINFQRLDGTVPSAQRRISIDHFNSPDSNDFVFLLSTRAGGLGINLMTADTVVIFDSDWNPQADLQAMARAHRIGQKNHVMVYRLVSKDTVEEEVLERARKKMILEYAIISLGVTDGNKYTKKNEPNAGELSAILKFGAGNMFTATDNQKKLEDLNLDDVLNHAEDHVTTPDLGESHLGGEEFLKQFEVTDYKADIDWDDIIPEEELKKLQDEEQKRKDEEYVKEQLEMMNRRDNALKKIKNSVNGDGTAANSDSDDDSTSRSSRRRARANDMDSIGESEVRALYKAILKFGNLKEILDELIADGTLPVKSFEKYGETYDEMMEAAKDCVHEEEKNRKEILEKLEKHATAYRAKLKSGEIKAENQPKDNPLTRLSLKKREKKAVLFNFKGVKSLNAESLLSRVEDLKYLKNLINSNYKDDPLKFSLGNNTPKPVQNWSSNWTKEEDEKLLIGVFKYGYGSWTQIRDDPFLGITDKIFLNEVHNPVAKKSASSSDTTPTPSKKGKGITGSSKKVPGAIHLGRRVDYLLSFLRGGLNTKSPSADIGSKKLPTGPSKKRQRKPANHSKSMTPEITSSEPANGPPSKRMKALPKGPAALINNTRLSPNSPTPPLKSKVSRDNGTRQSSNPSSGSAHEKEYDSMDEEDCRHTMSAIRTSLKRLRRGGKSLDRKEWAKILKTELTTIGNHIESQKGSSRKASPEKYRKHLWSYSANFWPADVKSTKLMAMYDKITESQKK

Sialic acid-binding Ig-like lectin 9 (Homo sapiens), sequence (Q9Y336 whole entry): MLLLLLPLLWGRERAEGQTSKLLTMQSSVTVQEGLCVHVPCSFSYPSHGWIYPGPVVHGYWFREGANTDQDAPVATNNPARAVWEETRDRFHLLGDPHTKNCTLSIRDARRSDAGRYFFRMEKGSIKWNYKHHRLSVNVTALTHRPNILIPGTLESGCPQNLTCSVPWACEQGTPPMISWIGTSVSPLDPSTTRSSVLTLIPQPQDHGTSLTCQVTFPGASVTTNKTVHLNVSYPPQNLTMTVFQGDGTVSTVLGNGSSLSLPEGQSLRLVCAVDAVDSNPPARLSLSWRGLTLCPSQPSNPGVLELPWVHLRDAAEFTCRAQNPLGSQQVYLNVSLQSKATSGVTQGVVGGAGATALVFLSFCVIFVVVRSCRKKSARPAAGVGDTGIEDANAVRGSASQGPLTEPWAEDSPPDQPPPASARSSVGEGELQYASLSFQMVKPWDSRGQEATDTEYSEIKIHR
Protein translocase subunit SecA (Escherichia coli (strain K12)), sequence (P10408 whole entry): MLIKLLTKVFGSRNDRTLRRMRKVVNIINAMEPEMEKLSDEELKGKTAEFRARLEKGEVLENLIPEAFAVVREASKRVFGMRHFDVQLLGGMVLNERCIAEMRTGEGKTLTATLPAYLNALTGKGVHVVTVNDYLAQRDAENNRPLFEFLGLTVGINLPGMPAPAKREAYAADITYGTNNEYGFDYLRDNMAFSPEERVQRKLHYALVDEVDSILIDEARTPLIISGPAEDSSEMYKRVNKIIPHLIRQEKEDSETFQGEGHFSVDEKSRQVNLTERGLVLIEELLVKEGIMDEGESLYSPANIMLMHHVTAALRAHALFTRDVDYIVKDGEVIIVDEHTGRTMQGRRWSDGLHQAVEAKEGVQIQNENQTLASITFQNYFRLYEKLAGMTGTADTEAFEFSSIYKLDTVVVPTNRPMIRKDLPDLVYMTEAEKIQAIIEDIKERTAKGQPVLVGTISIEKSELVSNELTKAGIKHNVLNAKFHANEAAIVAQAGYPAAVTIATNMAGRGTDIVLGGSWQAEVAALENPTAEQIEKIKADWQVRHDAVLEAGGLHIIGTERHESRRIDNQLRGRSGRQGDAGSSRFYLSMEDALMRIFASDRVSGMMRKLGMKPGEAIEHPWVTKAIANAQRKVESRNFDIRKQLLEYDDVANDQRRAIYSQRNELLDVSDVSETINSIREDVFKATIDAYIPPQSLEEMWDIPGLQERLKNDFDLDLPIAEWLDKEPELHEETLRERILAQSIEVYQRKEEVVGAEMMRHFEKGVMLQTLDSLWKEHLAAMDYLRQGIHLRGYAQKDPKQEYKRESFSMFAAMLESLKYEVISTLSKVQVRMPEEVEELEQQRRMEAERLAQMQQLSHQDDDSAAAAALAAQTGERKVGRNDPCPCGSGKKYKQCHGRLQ

| Compound | Percent Effect [1] [%] | Percent Effect [2] [%] | Percent Effect [3] [%] | Percent Effect [4] [%] | Percent Effect (Trypanosoma cruzi) [%] | Percent Effect [5] [%] | Percent Effect [6] [%] | Percent Effect (Homo sapiens) [%] | Percent Effect [7] [%] | Percent Effect [8] [%] | Percent Effect [9] [%] |
| --- | --- | --- | --- | --- | --- | --- | --- | --- | --- | --- | --- |
| COc1cccc(COCC(O)CN2CC(n3cccn3)C2)c1 (stereo unspecified) | 0.892 | 21.1 | 5.98 | 1.34 | 6.58 | -0.383 | 10.4 | -16.2 | 7.35 | 19.5 | -12.6 |
| Cc1ccc(CC(=O)NCCCNS(C)(=O)=O)cc1 | -0.957 | 13.9 | 3.16 | 0.198 | -2.56 | -1.94 | 14.8 | -1.21 | 6.25 | 15.2 | -16.2 |
| COCCN1CCC(Cc2cncc(-c3ccc(C(=O)O)cc3)n2)C1 (stereo unspecified) | -5.18 | 1.35 | 42.5 | -3.43 | -3.75 | -2.55 | 3.43 | 12.6 | 1.07 | 1.3 | -3.54 |
| CCN1CCN(Cc2coc(-c3cccc(F)c3)n2)CC1 | -2.72 | 18.2 | -12.3 | -3.56 | 5.06 | -0.356 | 16.6 | -3.8 | 9.71 | 12.2 | -12 |
| Cn1c(CN2CCN(CC3CC3)CC2)nnc1C1CCC1 | -8.27 | 0 | -14 | 5.49 | -0.392 | -1.36 | 4.44 | -5.43 | -2.15 | 0 | -2.31 |
| Cc1ccc(=O)n(CC2(O)CCN(Cc3cc(C)c(O)c(C)c3)CC2)n1 | -6.97 | 23 | -6.19 | 7.09 | 6.52 | -2.55 | 13.3 | -3.64 | 2.15 | 14.3 | 45.6 |
| CS(=O)(=O)NCc1n[nH]c2c1CCN(C(=O)c1ccsc1)C2 | -4.91 | 0 | 2.22 | -3.92 | -3.48 | -59.7 | 10.9 | 5.55 | -2.08 | 0 | -5 |
| CCN(Cc1cccc(Cl)c1)Cn1nc(C)c2c(C)onc2c1=O | -8.55 | 8.11 | -4.63 | 2.84 | -3.68 | -0.802 | -0.18 | 14.3 | 1.48 | 1.24 | -6.67 |
| Cn1cc(CN2CC[C@@H]3[C@@H](CCC(=O)N3CCc3c[nH]cn3)C2)cn1 | -4.59 | 5.48 | -4.95 | 7.16 | 7.14 | -4.79 | 5.05 | -5.47 | 1.04 | 6.17 | -0.897 |
| Cc1ncc(C)c(N2CCCC(CO)(Cc3cccc(Cl)c3)C2)n1 (stereo unspecified) | -3.59 | 13 | 3.66 | 15.9 | 5.61 | 9.65 | 13.1 | 34 | 7.53 | 13.6 | -6.49 |
| COC(=O)CNC(=O)CSCc1nc(O)c2cc(C(C)C)sc2n1 | 0.0478 | -6.67 | 10.7 | 2.72 | -2.95 | -9.68 | 7.58 | -3.98 | -3.17 | 5.13 | -1.35 |
